Experimental findings from ChEMBL document CHEMBL3433997, “St. Jude Leishmania screening dataset” (2016) are described below.

The structures appear in SMILES notation.

What all share (format): functional
The target of test [1] is Solute carrier family 2, facilitated glucose transporter member 1 (Homo sapiens) (UniProt P11166). In words: ST_JUDE_LEISH: Cytotoxicity at 2uM final concentration against transgenic Leishmania Mexicana promastigotes LmGLUT1 that are glucose transport deficient and complemented with the human glucose transporter GLUT1. Activity is measured by DNA content using SYBR green in vitro.
Chain of Solute carrier family 2, facilitated glucose transporter member 1 (Homo sapiens) (P11166 whole entry): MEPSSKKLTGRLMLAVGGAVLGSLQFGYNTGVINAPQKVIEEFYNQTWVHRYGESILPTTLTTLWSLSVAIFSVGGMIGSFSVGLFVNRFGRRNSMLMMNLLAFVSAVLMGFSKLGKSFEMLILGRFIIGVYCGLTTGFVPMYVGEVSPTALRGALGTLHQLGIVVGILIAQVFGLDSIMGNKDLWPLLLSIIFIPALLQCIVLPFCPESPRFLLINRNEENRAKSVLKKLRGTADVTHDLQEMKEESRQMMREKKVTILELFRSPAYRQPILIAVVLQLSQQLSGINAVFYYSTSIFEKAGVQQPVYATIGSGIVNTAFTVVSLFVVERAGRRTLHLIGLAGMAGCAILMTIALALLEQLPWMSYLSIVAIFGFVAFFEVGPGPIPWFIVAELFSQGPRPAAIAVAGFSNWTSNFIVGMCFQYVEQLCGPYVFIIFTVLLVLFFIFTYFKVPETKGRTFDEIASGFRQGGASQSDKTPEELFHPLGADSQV

Test [2] addresses Hexose transporter 1 (Plasmodium falciparum) (UniProt O97467). Nature of the test: ST_JUDE_LEISH: Cytotoxicity at 2uM final concentration against transgenic Leishmania Mexicana promastigotes LmPfHT that are glucose transport deficient and complemented with the Plasmodium falciparum hexose transporter. Activity is measured by DNA content using SYBR green in vitro.
Test [3] addresses Glucose transporter (Leishmania mexicana) (UniProt O61059). In words: ST_JUDE_LEISH: Cytotoxicity at 2uM final concentration against transgenic Leishmania Mexicana promastigotes LmGT2 that are glucose transport deficient and complemented with the L. Mexicana glucose transporter 2. Activity is measured by DNA content using SYBR green in vitro.

`CCN(CCC1(c2ccc(Cl)c(Cl)c2)CN(C(=O)c2cc(OC)c(OC)c(OC)c2)CCO1)C1CC2c3ccccc3CC21` (stereo not given): the inhibition (as a rule, the change of the read-out against control, counted positive when it falls) in test [1] is -0.68%; in test [2], 1.17%; in test [3], -0.3%.
The matching figures for `CCN(CC)c1ccc2nc(N)nc(N)c2c1Cl`: 5.94%, 6.11% and 4.52%.
On the same counts, the results for `CCOc1cc(C(=O)NCC2CCN(CC3CCCCC3)CC2)ccc1-c1nc2cc(Cl)ccc2[nH]1` are 0.56%, 1.54% and 1.19%.
The matching figures for `CNC(=O)c1cc(S(=O)(=O)Nc2ccc(OC)cc2)cs1`: 0.48%, 0.9% and 2.1%.
With `COc1cc(NC(=O)c2sc(-c3ccc(Cl)cc3)cc2NC(=O)CN2CCCC2)ccc1OCCN1CCCC1`, the inhibition in test [1] was determined as 5.97%; in test [2] it was 9.91%; in test [3], 4.39%.
Take `CC(C)C[C@H](NC(=O)c1ccc(OCCN2CCOCC2)cc1)C(=O)NC(/C=N/N1CCCC1=O)C(C)C` (stereo not given in full): the inhibition is 2.27% in test [1], 3.56% in test [2] and 2.49% in test [3].
Take `CC(C)Cn1c(Sc2ccc(C#N)c([N+](=O)[O-])c2)nnc1-c1ccccc1`: the results for the inhibition in test [1], in test [2] and in test [3] were 6.46%, 6.58% and 3.76%, respectively.
On the same counts, the results for `CCC[C@@H]([C@@H](CC1CCCCC1)C(=O)NC(C(=O)Nc1nccs1)C(CC)c1ccccc1)N(O)C=O` (stereo not given in full) are 0.29%, 0.04% and 0.64%.
Consider `CC(=O)Nc1ccc(CN2CCC(NC(=O)c3ccc(-c4cccc(C(F)(F)F)c4)s3)CC2)cc1`, for which the inhibition in test [1] was 0.69%; in test [2], 0.42%; in test [3], -4.9%.
The matching figures for `Oc1ccc2ccccc2c1CNCC1CCCCC1`: 0.28%, 3.31% and 2.73%.
In the case of `Cc1cccc2nc(-c3cccc(-c4cccc(NC(=O)c5ccc(=O)[nH]n5)c4)c3)[nH]c12`, the inhibition was 5.27% in test [1], 1.34% in test [2] and 2.2% in test [3].
As for `Cc1cc2nc(-c3ccc(C(=O)NCCCc4ccccc4)cc3)[nH]c2cc1C`, the results for the inhibition in test [1], in test [2] and in test [3] were 9.41%, 9.39% and 10.1%, respectively.
In the case of `O=C(Cc1ccc[n+]([O-])c1)Nc1ccc(-c2cccc(-c3nc4cc(C(F)(F)F)ccc4[nH]3)c2)cc1`, the inhibition in test [1] was 1.49%; in test [2], 1.61%; in test [3], -0.42%.
The matching figures for `COc1ccc(CNCc2ccc(F)cc2)cc1-c1cccc(S(=O)(=O)NCCN2CCCC2)c1`: 0.82%, 0.14% and 1.01%.
Regarding `FC(F)(F)c1ccc2[nH]c(-c3ccc(-c4cccc(CN5CCN(CCN6CCOCC6)CC5)c4)cc3)nc2c1`, the inhibition amounted to 1.77% in test [1], 3.69% in test [2] and 2.25% in test [3].
In the case of `CC(C)Cc1cn(-c2nc(-c3nc4ccccc4[nH]3)cs2)c2ccncc12`, the inhibition in test [1] is 4.69%; in test [2], 6.3%; in test [3], 3.29%.
In the case of `O=C(NCc1cccc(OC(F)(F)F)c1)c1cnc2c(c1)nc(-c1c[nH]c(-c3ccccc3)n1)n2CCc1c[nH]cn1`, the inhibition in test [1] was 2.3%; in test [2], 2.34%; in test [3], -2.01%.
With `Cc1ccc(CN2CCCN(Cc3cccc(NC(=O)c4ccc(Cl)c(Cl)c4)c3)CC2)cc1`, the inhibition was -1.13% in test [1], -2.91% in test [2] and -0.82% in test [3].
As for `O=C(CCCCCNC(=O)c1ccc(O)c(-c2ccc(Cl)c(Cl)c2)c1)NCCN1CCCC1`, the inhibition in test [1] was 1.19%; in test [2], 0.7%; in test [3], 1.56%.
Take `COc1cc(C2Nc3ccc4ccccc4c3C3=C2C(=O)CC(C)(C)C3)ccc1Oc1ccc([N+](=O)[O-])cc1C#N` (stereo not given): the inhibition was 4.18% in test [1], 4.07% in test [2] and -0.66% in test [3].
On the same counts, the results for `O=C(N/C=N/c1cc([N+](=O)[O-])c(-c2cccnc2)n1-c1ccc(O)cc1)c1ccccc1` are -0.13%, -1.73% and -1.68%.
The matching figures for `COc1ccc2nccc([C@@H](O)CN3CCC(NCc4ccc5c(c4)NC(=O)CO5)CC3)c2c1`: 1.26%, 1.94% and 1.91%.
As for `O=C1CCCN1CCCNCc1ccc(-c2ccc(-c3nc4cc(F)ccc4[nH]3)s2)cc1`, the inhibition came to 2.19% in test [1], 1.67% in test [2] and 6.85% in test [3].
As to `CCCCCC(=O)NCC(NCCCNc1cc(=O)c2ccccc2[nH]1)c1cc(Br)cc(Br)c1` (stereo not given), the values for the inhibition in test [1], in test [2] and in test [3] were 5.16%, 2.44% and 5.39%, respectively.
The matching figures for `COc1ccc(C(=O)N2CCC(CN3CCOC(c4ccccc4)(c4ccccc4)C3)CC2)cc1`: 0.77%, 2.13% and 2.45%.
As for `CCCCC(CC)C(=O)C(NC(=O)[C@H](CSC(c1ccccc1)(c1ccccc1)c1ccccc1)NC(=O)OC(C)(C)C)C(=O)OC` (stereo not given in full), the inhibition in test [1] was determined as 3.84%; in test [2], 3.76%; in test [3], 3.51%.
The matching figures for `CC[C@H](C)CNC(=O)c1cccc(-c2cccc(CNCC3CNCCCO3)c2)n1` (stereo not given in full): -0.08%, -0.61% and -0.09%.
Regarding `COCC(=O)N(Cc1ccccc1-c1cccc(CNCc2ccc3c(c2)OCO3)c1)C1CCN(Cc2ccccc2)CC1`, the inhibition in test [1] amounted to 0.4%; in test [2], 1.22%; in test [3], 1.77%.
On the same counts, the results for `COc1ccc(CNC(=O)c2cnc3c(O)cccc3c2Nc2cccc(NC(=O)c3ccc(-c4ccccc4)cc3)c2)cc1` are 76.8%, 79.7% and 64.3%.
The matching figures for `CC(Cc1ccc(CNC(=O)c2ccc(CC(C)NCCc3cccc(Cl)c3)cc2)cc1)NCCc1cccc(Cl)c1` (stereo not given): 1.09%, 8.32% and 2.1%.
For `COc1cc2ncnc(Nc3ccc4nc(Cc5ccccc5)[nH]c4c3)c2cc1OC`, the values for the inhibition in test [1], in test [2] and in test [3] were 1.2%, 1.95% and 2.53%, respectively.
In the case of `COc1ccc(Cl)cc1NC(=O)CN(C)C(=O)c1cnn(-c2ccccc2)n1`, the inhibition in test [1] was 1.85%; in test [2], -0.34%; in test [3], 3.11%.
Turning to `Nc1c(Cl)cc(C(O)CNCCCCCCOCCc2ccc(CO)s2)cc1Cl` (stereo not given), the inhibition in test [1] worked out at 2.77%; in test [2] it was 1.49%; in test [3], 2.21%.
The matching figures for `COc1ccc(-c2nc3c(N)nc(N)nc3nc2C(C)C)cc1`: 15.6%, 30.7% and 21.4%.
The matching figures for `CC(=O)/N=C1\N=C(NC(C)=O)NC(C)(C)N1OCCCOc1ccc(Cl)c(Cl)c1`: 1.53%, 1.27% and 1.47%.
